Here are results for two molecules from PubChem BioAssay (NCATS).

In the test the test system is Zika virus NS2B-NS3 protease. Briefly: Primary screen GU AMC qHTS for Zika virus inhibitors (AID 1347154). Further: nearly all actives have a fitted effect of over 70% in size. In outline: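 Unlinked Zika NS2B hydrophilic domain/NS3 protease domain noncovalent complex (25 nM final) in 10 mM Tris-HCl pH 8.0, 0.01% Tween 20, with AMC peptide substrate. Fluorescence (ex 340, em 450 nm) change over 15 min, room temperature; percent inhibition fitted to 4-parameter Hill equation.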
(In general: In qHTS, concentration-response curves come from the screen itself.)

Records with an inconclusive call do not appear. Where a call stands in place of a potency, no number is given. A number with no mark means an inactive call. The source made the active and inactive calls. The call rests on the fitted dose curve; in most records, active means well fitted inhibition curve with a large enough effect; inconclusive means small, poorly fitted or top-dose-only effect; inactive means flat fitted curve, though single readings scatter.

Consider `CN(CCc1ccc(Cl)c(Cl)c1)[C@@H]1CCCC[C@@H]1N1CCCC1`, for which the Potency entry was “inactive”.

Regarding `C=CCN1CCC2(C)c3cc(O)ccc3CC1[C@@H]2C` (some centres not stated), the Potency result was “inactive”.
